Targets include BARHL2 DBD T278V (EMX1) (human, UniProt Q9NY43 227-293, T278V); BARHL2 DBD T285M (NANOG) (human, UniProt Q9NY43 227-293, T285M); BARHL2 DBD T285A (LBX1) (human, UniProt Q9NY43 227-293, T285A).
What all share (assay): HT-SELEX; SELEX buffer: 10.4 mM Tris-HCl pH 7.5, 51.4 mM NaCl, 1.4 mM MgCl2, 4% glycerol, 100 uM EGTA, 0.7 mM DTT, 3.7 ug/ml poly-dI-dC, 1.4 uM ZnSO4; room temperature (2); high values mean tight binding
Common to all, as to settings: protein: recombinant; dsDNA, one strand shown

The target in test [1] is BARHL2 DBD ctrl (unmutated, SELEX) (human, UniProt Q9NY43 227-293).
In test [2] the target is BARHL2 DBD T278I/T285N (HMX3) (human, UniProt Q9NY43 227-293, T278I;T285N).
For test [3], the target named is BARHL2 DBD T278I (NKX1.2) (human, UniProt Q9NY43 227-293, T278I).
Test [4] deals with BARHL2 DBD T278I/T285V (HOXB13) (human, UniProt Q9NY43 227-293, T278I;T285V).
In test [5] the target is BARHL2 DBD T278N/T285I (PBX1) (human, UniProt Q9NY43 227-293, T278N;T285I).
The target in test [6] is BARHL2 DBD T278V/T285A (ALX4) (human, UniProt Q9NY43 227-293, T278V;T285A).
Test [7] concerns the target BARHL2 DBD T278I/T285M (HOXA3) (human, UniProt Q9NY43 227-293, T278I;T285M).
The target of test [8] is BARHL2 DBD T278V/T285M (MEOX2) (human, UniProt Q9NY43 227-293, T278V;T285M).
In test [9] the target is BARHL2 DBD T278I/T285A (CDX1) (human, UniProt Q9NY43 227-293, T278I;T285A).
Test [10] addresses BARHL2 DBD T278I/T285S (DLX1) (human, UniProt Q9NY43 227-293, T278I;T285S).
Test [11] deals with BARHL2 DBD T278N/T285Q (SIX6) (human, UniProt Q9NY43 227-293, T278N;T285Q).
The target of test [12] is BARHL2 DBD T278N/T285R (PKNOX1) (human, UniProt Q9NY43 227-293, T278N;T285R).
Chain of BARHL2 DBD T278N/T285R (PKNOX1) (Q9NY43 227-293 T278N/T285R): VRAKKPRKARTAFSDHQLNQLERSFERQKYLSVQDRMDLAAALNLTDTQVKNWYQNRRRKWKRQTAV

Chain of BARHL2 DBD T278I/T285A (CDX1) (Q9NY43 227-293 T278I/T285A): as the sequence (Q9NY43 227-293 T278N/T285R) above, with N52I, R59A counted along it
Chain of BARHL2 DBD T285A (LBX1) (Q9NY43 227-293 T285A): as the sequence (Q9NY43 227-293 T278N/T285R) above, with N52T, R59A counted along it
Chain of BARHL2 DBD T278I (NKX1.2) (Q9NY43 227-293 T278I): as the sequence (Q9NY43 227-293 T278N/T285R) above, with N52I, R59T counted along it
Chain of BARHL2 DBD T278V (EMX1) (Q9NY43 227-293 T278V): as the sequence (Q9NY43 227-293 T278N/T285R) above, with N52V, R59T counted along it
Chain of BARHL2 DBD T278V/T285M (MEOX2) (Q9NY43 227-293 T278V/T285M): as the sequence (Q9NY43 227-293 T278N/T285R) above, with N52V, R59M counted along it
Chain of BARHL2 DBD T278N/T285I (PBX1) (Q9NY43 227-293 T278N/T285I): as the sequence (Q9NY43 227-293 T278N/T285R) above, with R59I counted along it
Chain of BARHL2 DBD T278I/T285V (HOXB13) (Q9NY43 227-293 T278I/T285V): as the sequence (Q9NY43 227-293 T278N/T285R) above, with N52I, R59V counted along it
Chain of BARHL2 DBD T278I/T285M (HOXA3) (Q9NY43 227-293 T278I/T285M): as the sequence (Q9NY43 227-293 T278N/T285R) above, with N52I, R59M counted along it
Chain of BARHL2 DBD T285M (NANOG) (Q9NY43 227-293 T285M): as the sequence (Q9NY43 227-293 T278N/T285R) above, with N52T, R59M counted along it
Chain of BARHL2 DBD T278I/T285S (DLX1) (Q9NY43 227-293 T278I/T285S): as the sequence (Q9NY43 227-293 T278N/T285R) above, with N52I, R59S counted along it
Chain of BARHL2 DBD T278N/T285Q (SIX6) (Q9NY43 227-293 T278N/T285Q): as the sequence (Q9NY43 227-293 T278N/T285R) above, with R59Q counted along it
Chain of BARHL2 DBD T278V/T285A (ALX4) (Q9NY43 227-293 T278V/T285A): as the sequence (Q9NY43 227-293 T278N/T285R) above, with N52V, R59A counted along it
Chain of BARHL2 DBD T278I/T285N (HMX3) (Q9NY43 227-293 T278I/T285N): as the sequence (Q9NY43 227-293 T278N/T285R) above, with N52I, R59N counted along it
Chain of BARHL2 DBD ctrl (unmutated, SELEX) (Q9NY43 227-293, stated change not applied): as the sequence (Q9NY43 227-293 T278N/T285R) above, with N52T, R59T counted along it

As for TAAACG, the binding signal turned out to be 28 fold enrichment in test [1]; 4 fold enrichment in test [2]; 7.8 fold enrichment in the test with BARHL2 DBD T278V (EMX1); 6.6 fold enrichment in test [3]; 3.8 fold enrichment with BARHL2 DBD T285M (NANOG); 2.4 fold enrichment in [4]. Moreover, the binding signal worked out at 2.8 fold enrichment in test [5]; 3.3 fold enrichment in test [6]; 2.5 fold enrichment in test [7]; 3.1 fold enrichment in [8]; 3.7 fold enrichment in [9]; 4.7 fold enrichment in test [10]. For the same sequence, the binding signal was determined as 2.4 fold enrichment in [11], 6.3 fold enrichment with BARHL2 DBD T285A (LBX1) and 1.6 fold enrichment in test [12].

As for TAAGCG, the binding signal came out at 3 fold enrichment in [1]; 2.4 fold enrichment in [2]; 3.2 fold enrichment in the test with BARHL2 DBD T278V (EMX1); 2.4 fold enrichment in test [3]; 3.6 fold enrichment with BARHL2 DBD T285M (NANOG); 1.4 fold enrichment in test [5]. Also, the binding signal is 1.9 fold enrichment in test [6]; 2.4 fold enrichment in test [7]; 2.7 fold enrichment in test [8]; 1.8 fold enrichment in test [9]; 1.9 fold enrichment in test [10]; 1.6 fold enrichment in [11]. The binding signal with BARHL2 DBD T285A (LBX1) is 2.9 fold enrichment.

With TAATGG, the binding signal in test [1] was determined as 7.8 fold enrichment; in test [2], 1.9 fold enrichment; with BARHL2 DBD T278V (EMX1) it was 7.6 fold enrichment; in test [3] it was 8 fold enrichment; in the test with BARHL2 DBD T285M (NANOG) it was 6.2 fold enrichment; in test [4], 7.7 fold enrichment. Besides, the binding signal was 9.1 fold enrichment in [5]; 3.7 fold enrichment in test [6]; 8.4 fold enrichment in [7]; 7.6 fold enrichment in test [8]; 6.2 fold enrichment in test [9]; 8.1 fold enrichment in [10]. Moreover, the binding signal in test [11] amounted to 7 fold enrichment; with BARHL2 DBD T285A (LBX1) it was 4.7 fold enrichment.

As for TAATCG, the binding signal in test [1] came to 9.7 fold enrichment; in test [2], 12.6 fold enrichment; with BARHL2 DBD T278V (EMX1), 8 fold enrichment; in [3] it was 9.4 fold enrichment; with BARHL2 DBD T285M (NANOG) it was 7.6 fold enrichment; in [4], 5.9 fold enrichment. Also, the binding signal was 8.1 fold enrichment in test [5]; 5.1 fold enrichment in test [6]; 11.4 fold enrichment in [7]; 8.5 fold enrichment in test [8]; 9.9 fold enrichment in [9]; 10.9 fold enrichment in [10]. The binding signal in [11] worked out at 6.7 fold enrichment; with BARHL2 DBD T285A (LBX1), 9 fold enrichment; in [12] it was 2.6 fold enrichment.

For the sequence TAACCG, the binding signal in test [1] stood at 2.1 fold enrichment; in test [2] it was 2 fold enrichment; with BARHL2 DBD T278V (EMX1) it was 1.6 fold enrichment; in test [3], 1.5 fold enrichment; with BARHL2 DBD T285M (NANOG), 2.3 fold enrichment; in test [5] it was 3.7 fold enrichment. The binding signal in [6] worked out at 1.9 fold enrichment; in test [7], 1.5 fold enrichment; in test [8] it was 1.5 fold enrichment; in test [9], 1.9 fold enrichment; in [10], 1.7 fold enrichment; in test [11], 4.1 fold enrichment. Besides, the binding signal with BARHL2 DBD T285A (LBX1) stood at 3.5 fold enrichment; in test [12], 4.9 fold enrichment.

As to TAAGTG, the binding signal stood at 6.2 fold enrichment in test [1]; 8.6 fold enrichment in test [2]; 5.9 fold enrichment with BARHL2 DBD T278V (EMX1); 6.1 fold enrichment in test [3]; 4.4 fold enrichment with BARHL2 DBD T285M (NANOG); 4 fold enrichment in test [4]. Moreover, the binding signal in [5] was found to be 2.5 fold enrichment; in test [6] it was 3.7 fold enrichment; in [7], 5 fold enrichment; in test [8] it was 4.4 fold enrichment; in test [9] it was 6.4 fold enrichment; in test [10] it was 6.2 fold enrichment. Moreover, the binding signal was 2.6 fold enrichment in test [11], 6.1 fold enrichment in the test with BARHL2 DBD T285A (LBX1) and 1.3 fold enrichment in test [12].

Take TAATTG: the binding signal is 43.5 fold enrichment in test [1]; 17.6 fold enrichment in [2]; 11.2 fold enrichment in the test with BARHL2 DBD T278V (EMX1); 13.1 fold enrichment in [3]; 6 fold enrichment in the test with BARHL2 DBD T285M (NANOG); 13.3 fold enrichment in test [4]. Moreover, the binding signal in [5] turned out to be 10.4 fold enrichment; in test [6], 4.9 fold enrichment; in test [7] it was 11.5 fold enrichment; in [8], 8.5 fold enrichment; in test [9] it was 14 fold enrichment; in [10], 16.2 fold enrichment. Further, the binding signal in [11] came to 5.8 fold enrichment; with BARHL2 DBD T285A (LBX1) it was 8 fold enrichment; in [12], 1.8 fold enrichment.

With TAAATG, the binding signal in [1] is 12.6 fold enrichment; in [2] it was 1.9 fold enrichment; with BARHL2 DBD T278V (EMX1), 5.9 fold enrichment; in test [3], 5 fold enrichment; in the test with BARHL2 DBD T285M (NANOG), 3.4 fold enrichment; in [4], 4.3 fold enrichment. Also, the binding signal in [5] came out at 3.3 fold enrichment; in [6], 2.2 fold enrichment; in test [7], 2.9 fold enrichment; in test [8] it was 3 fold enrichment; in test [9], 3.2 fold enrichment; in test [10] it was 4 fold enrichment. In addition, the figures for the binding signal (in [11]; with BARHL2 DBD T285A (LBX1)) were 2 fold enrichment and 4.1 fold enrichment, respectively.

The record behind these values is PMC11996681, “Interfacial water confers transcription factors with dinucleotide specificity”.
